Reference: PubChem BioAssay (NCI)
The panel holds about 79,000 compounds, 15% with a hit somewhere; the sample as a whole holds those more often. Active and inactive are the calls of the source. No stated cut-off is given here; in the data, active means growth inhibition above about 70%; inactive means the rest.

Columns and labels:
[1] = NCI Yeast Anticancer Drug Screen. Data for the rad50 strain (AID 155);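 further: 0% = growth of vehicle-only cultures of the same strain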; conditions: S. cerevisiae rad50 strain growth inhibition; at 50.0 µM; stronger effect = higher value
Method in brief: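 A DNA repair-deficient yeast mutant serves as the test organism; compound-induced growth inhibition is calculated against vehicle-treated cells.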

[2] = NCI Yeast Anticancer Drug Screen. Data for the mec2-1 strain (AID 157); conditions: S. cerevisiae mec2-1 strain, at 50.0 µM, stronger effect = higher value
Method in brief: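 mec2-1 yeast strain, carrying an alteration in DNA damage repair or cell cycle control, was exposed to compounds; growth inhibition was measured relative to vehicle-treated controls.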

[3] = NCI Yeast Anticancer Drug Screen. Data for the sgs1 mgt1 strain (AID 161);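 further: 0% = growth of cultures given vehicle only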; conditions: S. cerevisiae sgs1 mgt1 strain, at 50.0 µM, stronger effect = higher value
Method in brief: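 Compounds are added to genetically altered yeast, and growth is compared with cultures given vehicle alone to give percent inhibition.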

[4] = NCI Yeast Anticancer Drug Screen. Data for the cln2 rad14 strain (AID 165);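 further: 0% = growth equal to vehicle treated cultures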; conditions: S. cerevisiae cln2 rad14 strain, at 50.0 µM, stronger effect = higher value
Method in brief: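 Yeast carrying cln2 and rad14 alterations (cell cycle control and DNA damage repair) were exposed to compounds. Growth inhibition was measured against vehicle-treated controls.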

[5] = NCI Yeast Anticancer Drug Screen. Data for the bub3 strain (AID 167); conditions: S. cerevisiae bub3 mutant strain, at 50.0 µM, stronger effect = higher value
Method in brief: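 Inhibition values come from growth of compound-treated mutant yeast normalised to vehicle-treated controls.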

[6] = NCI Yeast Anticancer Drug Screen. Data for the mlh1 rad18 strain (AID 175); conditions: S. cerevisiae mlh1 rad18 strain growth inhibition; at 50.0 µM; stronger effect = higher value
Method in brief: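 Growth inhibition of the yeast strain was measured after compound exposure and expressed relative to vehicle-treated controls. The strain carries defined defects in DNA damage repair.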

Measured: growth inhibition

CCC(C(=O)O)C1=CCCCC1 (stereo unspecified)
inactive: [1] 15.7% | [2] -13.6% | [3] 16.2% | [4] 16.1% | [5] -14.2% | [6] 4.45%

COc1cc(C2C3=C(CCC3=O)Oc3cc4c(cc32)OCO4)cc(OC)c1OC (stereo unspecified)
inactive: [1] 2.55% | [2] 17.1% | [3] -12.2% | [4] 2.05% | [5] -4.55% | [6] 1.8%

C=C1c2ccccc2N(S(=O)(=O)c2ccc(C)cc2)C12CCCCC2
inactive: [1] 3.9% | [2] 14.6% | [3] -10.2% | [4] -3.2% | [5] -0.7% | [6] -6%

Nn1c(=S)[nH]nc(/C=C/c2ccc3c(c2)OCO3)c1=O
inactive: [1] 38.9% | [2] 20.1% | [3] 3.8% | [4] -19.1% | [5] 6.35% | [6] 15.6%

CCOC(=O)Nc1ccc(C(=O)OCC)cc1
inactive: [1] 29.8% | [2] -15.1% | [3] 7.85% | [4] 8.1% | [5] -16.3% | [6] 13.7%

CCC(=O)n1cc2ccc([N+](=O)[O-])cc2n1
inactive: [1] 1.35% | [2] 1.35% | [3] -4% | [4] -57.8% | [5] 13.2% | [6] -3.05%

O=C1C(c2ccccc2)=C(c2ccccc2)C(c2ccc(Cc3ccc(C4=C(c5ccccc5)C(=O)C(c5ccccc5)=C4c4ccccc4)cc3)cc2)=C1c1ccccc1
inactive: [1] 20.1% | [2] 32.4% | [3] 16.8% | [4] 14.6% | [5] 15.1% | [6] 26.6%

c1ccc2c(c1)c1c(n2CCOCCN2CCCCC2)CCCC1
inactive: [1] 33.9% | [2] 19.9% | [3] 29.3% | [4] 28.1% | [5] 28.4% | [6] 19.8%

COc1ccc(CCNC(=O)CCC2CCN(CCc3ccc(OC)c(OC)c3)CC2)cc1OC
inactive: [1] 16.2% | [2] -2.05% | [3] 1.65% | [4] 22.4% | [5] -1.5% | [6] 3.6%

CCN1CCNC(=O)C1c1ccccc1 (stereo unspecified)
inactive: [1] -9.3% | [2] 16.1% | [3] -17.2% | [4] 1.35% | [5] -1.1% | [6] 1.05%

COc1ccc(OC)c(NC(=O)C2=C(C)NC(C)=C(C(=O)Nc3cc(OC)ccc3OC)C2c2cccc([N+](=O)[O-])c2)c1
inactive: [1] 1.05% | [2] 8.65% | [3] 1.9% | [4] -9.3% | [5] 7.5% | [6] 4.25%

CCCCNC(=S)/N=C/c1c(O)c2ccccc2[nH]c1=O
inactive: [1] -39.7% | [2] -15.2% | [3] -52.9% | [4] -18.9% | [5] 3.9% | [6] -41%

COc1ccccc1Nc1nc2c([nH]1)c(=O)n(C)c(=O)n2C
inactive: [1] -33.9% | [2] -15.2% | [3] -41.9% | [4] -32.8% | [5] -4% | [6] -5.85%

Cc1ccc(C2C(Cl)C(=O)N2NC(=O)c2ccc(N)cc2)cc1 (stereo unspecified)
inactive: [1] -50.4% | [2] -21.5% | [3] -61.1% | [4] -46.8% | [5] -27.4% | [6] -42%

Nc1cc(F)ccc1CC(=O)O
inactive: [1] 11.4% | [2] 23.1% | [3] 15.3% | [4] -4.8% | [5] 11.7% | [6] 4.6%

S=C1CNC(=S)CN1
inactive: [1] -4.15% | [2] -21.9% | [3] 0.7% | [4] 8.75% | [5] 10.8% | [6] -22.9%

C/C(=C\C(=O)c1cccc([N+](=O)[O-])c1)c1cccc([N+](=O)[O-])c1
inactive: [1] 1.35% | [2] 15.3% | [3] 0.7% | [4] -21.6% | [5] 2.6% | [6] 29.6%

NC(=S)N/N=C/c1ncccc1N
inactive: [1] 14.8% | [2] 50.6% | [3] 39.2% | [4] 35% | [5] 34.9% | [6] -21.7%

CC(C)CCC(=S)N1CCN(c2ccccc2)CC1
inactive: [1] -0.4% | [2] 7.25% | [3] 2.2% | [4] -45.1% | [5] 2.05% | [6] -17.4%

Cc1ncc([N+](=O)[O-])n1CCNC(=O)CCCn1cnc([N+](=O)[O-])n1
inactive: [1] -17.8% | [2] -34% | [3] -15.8% | [4] -17.4% | [5] -27.9% | [6] -38.9%

Nc1nnc2nc(C(C(=O)/C=C\c3cccc(O)c3)c3nc4nnc(N)n4[nH]c3=O)c(=O)[nH]n12
inactive: [1] 30.4% | [2] 15.1% | [3] 19.6% | [4] 1.65% | [5] -5.35% | [6] 19.7%

O=[N+]([O-])c1ccc2c(c1)C(O)c1ccccc1-2 (stereo unspecified)
inactive: [1] 35.6% | [2] 24.6% | [3] 12.9% | [4] 26.9% | [5] 26.2% | [6] 29.1%

CN(C)Cc1cc(C(=O)c2ccccc2)c(O)cc1O
inactive: [1] -38.4% | [2] -4.05% | [3] -0.9% | [4] -23.6% | [5] -2.05% | [6] 13.2%

CCCCCCCCCCCCCCCC(=O)OCC(O)C1OC(=O)C(O)=C1O (stereo unspecified)
inactive: [1] 28.1% | [2] -0.75% | [3] 4.6% | [4] 9.15% | [5] 24.2% | [6] 46.7%

C[C@H](CCc1nc(C#N)c(N)o1)[C@H]1CC[C@H]2[C@@H]3CCC4C[C@@H](O)CC[C@]4(C)[C@H]3C[C@@H](O)[C@]12C (stereo partly specified)
inactive: [6] 46%
active: [1] 87% | [2] 91.6% | [3] 86% | [4] 87.7% | [5] 84%

CCCCCCCCCCN=C(N)CSSCC(N)=NCCCCCCCCCC
active: [1] 96.2% | [2] 97% | [3] 97.1% | [4] 92.8% | [5] 95% | [6] 97.4%

CCOC(=O)c1ccc(NC(=O)Nc2cc(Cl)ncn2)cc1
inactive: [1] 10.1% | [2] -6.55% | [3] 9.15% | [4] -22.9% | [5] 10.3% | [6] -6.15%

C/C(=N\N=C(N)N)c1sc(-c2nc(C)c(/C(C)=N/N=C(N)N)s2)nc1C
inactive: [1] 4.35% | [2] -11.2% | [3] -13.3% | [4] 26.4% | [5] 6.85% | [6] 19.6%

Nc1nc2nn(-c3ccc(C(=O)NC(CCC(=O)O)C(=O)O)cc3)nc2c(=O)[nH]1 (stereo unspecified)
inactive: [1] 7.05% | [2] 2.75% | [3] 12.9% | [4] 30.5% | [5] 9.05% | [6] -1.4%

NC(=O)N/N=C/C(/C=N/NC(N)=O)[N+](=O)[O-]
inactive: [1] -3.8% | [2] -7.4% | [3] -10.3% | [4] -1.75% | [5] -14.6% | [6] 6.8%

CC(=O)C1CCCCCCC1=O (stereo unspecified)
inactive: [1] 16.1% | [2] -5.35% | [3] 4.9% | [4] -15.8% | [5] -11.8% | [6] 16.1%

O=C(Nc1ccc(C(F)(F)F)cc1[N+](=O)[O-])C(=O)Nn1c(=S)[nH]c2ccccc2c1=O
inactive: [1] 20.3% | [2] 11.7% | [3] -4.65% | [4] 18.5% | [5] 7.9% | [6] 23.1%

[Co+2].[NH-]C(Cc1ccc(O)cc1)C(=O)O.[NH-]C(Cc1ccc(O)cc1)C(=O)O (stereo unspecified)
inactive: [1] 56.5% | [2] 10.2% | [3] 5.8% | [4] 16.3% | [5] 16% | [6] 34%

CCOC(=O)/C=C/SCCCN
inactive: [1] 3.95% | [2] -1.4% | [3] 3.3% | [4] -22.3% | [5] -4.75% | [6] 6.4%

COC(=O)C1(C(C)C(=O)c2ccc(Cl)cc2)NC(=S)NC(=O)C1C#N (stereo unspecified)
inactive: [1] 0.4% | [2] 6.05% | [3] -24.9% | [4] -0.8% | [5] -8.5% | [6] 12.7%

[Cl][Pd][Cl].[NH-]c1ccc(/C=C2\C=Cc3ccccc32)cc1.[NH-]c1ccc(/C=C2\C=Cc3ccccc32)cc1
inactive: [2] 32.8% | [4] 47.4%
active: [1] 89.5% | [3] 83.7% | [5] 75.5% | [6] 79.3%
